From PubChem BioAssay
Shown is part of a subset that was picked to be rich in hits.
Vaccinia pol inh: inhibitors of vaccinia virus processive DNA synthesis (E9 polymerase) | in vitro processive DNA synthesis, absorbance read-out; active compounds read low | hit rate 0.94% among 46,000 | normalized absorbance, % (test concentration not listed); in the data active = normalized absorbance mostly below about 85%, no sharp cut-off; inactive = mostly above about 86%
Numbers stand for hits; ! = not active in a repeat.

`CN1Cc2c(N)cccc2C(c2ccccc2)C1` (stereo not given) gave Vaccinia pol inh inactive.
Screening COc1ccc2c(c1)C(=NN)c1cc(OC)ccc1-2 returned Vaccinia pol inh 68.
CN1CCCN(C(=O)c2ccccc2OCc2ccccc2)CC1 was read as Vaccinia pol inh inactive.
For Cc1cc(C)n(-c2ncc(S(=O)(=O)c3ccc(Cl)cc3)c(N)n2)n1 the results were Vaccinia pol inh inactive.
For Cc1cc(C(=O)N2CCN(C3c4ccccc4-c4ccccc43)CC2)c(C)o1 the results were Vaccinia pol inh inactive.
For Cc1nnc(SCc2ccc(C(=O)c3ccc(F)cc3)cc2)[nH]c1=O the results were Vaccinia pol inh inactive.
For COC(=O)c1c2c(n3cc4ccccc4cc13)C(=O)c1ccccc1C2=O the results were Vaccinia pol inh inactive.
For Cc1nn(-c2ccc(Cl)cc2)c(N)c1C1(O)C(=O)N(C)c2ccccc21 (stereo not given) the results were Vaccinia pol inh inactive.
COC(=O)c1c2c(n3ccc(C)cc13)C(=O)c1ccccc1C2=O was read as Vaccinia pol inh inactive.
Screening N#CC(C#N)=C(Nc1ccc(Br)cc1)SCc1ccc(F)cc1 returned Vaccinia pol inh inactive.
Screening CC(=O)n1c(=O)n(C(C)=O)c2ccccc21 returned Vaccinia pol inh inactive.
For CSCCC(C(=O)O)N1C(=O)CSC1=S (stereo not given) the results were Vaccinia pol inh inactive.
Screening CCOC(=O)c1cc(CSc2n[nH]c(=O)n2-c2ccccc2)nn1C(C)(C)C returned Vaccinia pol inh inactive.
For CCOC(=O)CC1=C(C#N)C(c2cccnc2)C(C(=O)OCC)=C(N)O1 (stereo not given) the results were Vaccinia pol inh inactive.
Screening Cc1ccccc1Nc1nccc(N(C)C)c1C#N returned Vaccinia pol inh 82.
`C=CCc1cccc(C)c1OCCCN1CCC(C)CC1` gave Vaccinia pol inh inactive.
O=C(COC(=O)c1cc2ccccc2cc1O)NCc1ccccc1 was read as Vaccinia pol inh inactive.
Screening Cc1ccc(C)n1-c1cccc(C(=O)O)c1 returned Vaccinia pol inh 11.
For Oc1ccc(C2(c3ccc(O)cc3)CCCC2)cc1 the results were Vaccinia pol inh 53.
COc1ccc(-c2cc(=O)c3cc(OC(=O)Cc4ccccc4)ccc3o2)cc1 was read as Vaccinia pol inh inactive.
Screening O=C(O)c1ccccc1C(=O)N1CCN(C2c3ccccc3-c3ccccc32)CC1 returned Vaccinia pol inh 74.
For Cc1cccc(-n2cnc3sc4c(c3c2=O)CCCC4)c1 the results were Vaccinia pol inh inactive.
Screening CCOc1ccc2nc(SCC)[nH]c2c1 returned Vaccinia pol inh inactive.
CCCCN(C)C(=O)c1cc2c(Cl)nc3ccccc3c2s1 was read as Vaccinia pol inh inactive.
`Cn1nnnc1SCC1=C(C(=O)O)N2C(=O)C(NC(=O)C(OC=O)c3ccccc3)C2SC1` (stereo not given) gave Vaccinia pol inh inactive.
For O=C(O)CCCc1ccc2ccc3cccc4ccc1c2c34 the results were Vaccinia pol inh 80.
`CC1CCN(C(=O)Nc2csc3ccccc23)CC1` gave Vaccinia pol inh inactive.
For CSCCC(C(=O)O)N1C(=O)/C(=C/c2ccc(O)cc2)SC1=S (stereo not given) the results were Vaccinia pol inh inactive.
CSc1ccc(-c2ccco2)nn1 was read as Vaccinia pol inh inactive.
Screening Cc1c(C)c(NC(=O)/C=C/C(=O)O)c(C)c(C)c1NC(=O)/C=C/C(=O)O returned Vaccinia pol inh inactive.
`CC(C)OC(=O)COc1ccc2c(c1)OC1(CC2c2ccccc2)CC(C)(C)NC(=O)N1` (stereo not given) gave Vaccinia pol inh inactive.
For Cn1cc(-c2ccccc2C(=O)O)c(=O)c2ccccc21 the results were Vaccinia pol inh inactive.
Screening Cc1ccccc1NC1=NCCS1 returned Vaccinia pol inh inactive.
`Cc1c(Br)sc2sc(-c3nn(C)cc3Br)c(C)c12` gave Vaccinia pol inh inactive.
Screening COc1ccc2c(c1)c1c3n2CCNC3CCC1 (stereo not given) returned Vaccinia pol inh inactive.
NNc1ccc(Cl)c(Cl)c1 was read as Vaccinia pol inh inactive.
`Cc1ccc(NC(=O)C2CCCN(S(=O)(=O)c3ccc4c(c3)CC(C)N4C(=O)C3CC3)C2)nc1` (stereo not given) gave Vaccinia pol inh inactive.
For Oc1ccc(Cl)cc1Sc1cc(Cl)ccc1O the results were Vaccinia pol inh 77.
For Cc1cccc2c1-c1sc(C(=O)NCCN3CCCCC3C)cc1CO2 (stereo not given) the results were Vaccinia pol inh inactive.
`CCC(=O)Nc1cccc(-c2nc3ccccc3[nH]2)c1` gave Vaccinia pol inh inactive.
Screening COc1ccccc1C1CCN(S(=O)(=O)c2ccc(-c3csc(C)n3)s2)CC1 returned Vaccinia pol inh inactive.
`CCc1ccc2oc(-c3ccc(OC)cc3)cc(=NCC(=O)O)c2c1` gave Vaccinia pol inh inactive.
For CC1=CC(C)(C)N=C(Nc2nc(C)c3cc(C)cc(C)c3n2)N1 the results were Vaccinia pol inh 50.
`O=C(c1ccc(Cl)nc1)N1CCC(Cc2ccccc2)CC1` gave Vaccinia pol inh inactive.
O=C1Nc2ccc(S(=O)(=O)N(CCO)CCO)c3cccc1c23 was read as Vaccinia pol inh inactive.
For CN(C1CCCCC1)S(=O)(=O)c1ccc(C(=O)Nc2nccs2)cc1 the results were Vaccinia pol inh inactive.
`Cc1ccc(CCNC(=O)c2coc3nc4ccccc4nc23)cc1` gave Vaccinia pol inh inactive.
For NS(=O)(=O)c1ccc2c3c(cccc13)C(=O)N2 the results were Vaccinia pol inh inactive.
Cc1ccc(C)n1-c1cccc(N)c1 was read as Vaccinia pol inh inactive.
`CCNc1nc(SCc2ccc(Cl)cc2)nc2sc3c(c12)CCN(C)C3` gave Vaccinia pol inh 53.
For CC(=O)OCC1=C(C(=O)O)N2C(=O)[C@@H](NC(=O)CSc3ccncc3)[C@H]2SC1 the results were Vaccinia pol inh 60.
Screening COC(=O)c1c(NC(=O)c2ccc(OC)cc2)sc2c1CCN(C)C2 returned Vaccinia pol inh inactive.
Screening COc1ccc(N=c2cc(-c3ccc(OC)cc3)oc3ccc(O)cc23)cc1 returned Vaccinia pol inh 63.
`CCc1cc2c(=O)c(-c3ccccc3)coc2cc1O` gave Vaccinia pol inh inactive.
Screening Nc1nnc(SCC(=O)N2c3ccccc3Sc3ccc(C(F)(F)F)cc32)s1 returned Vaccinia pol inh inactive.
Screening CCOC(=O)N1CCN(C(=O)/C(=C/c2ccccc2Cl)c2ccccc2)CC1 returned Vaccinia pol inh inactive.
CCCc1nc(NCc2ccccc2)c(C#N)c2c1CCCC2 was read as Vaccinia pol inh inactive.
COc1ccc(Cl)cc1NC(=O)COC(C)=O was read as Vaccinia pol inh inactive.
CC(=O)n1c2ccccc2c2c(-c3ccccc3)c(N3CCOCC3)sc21 was read as Vaccinia pol inh inactive.
For Cc1nnc(SCc2ccc(F)cc2Cl)c2cc3occc3n12 the results were Vaccinia pol inh 72.
`CCOC(=O)c1cnc2ccc(F)cc2c1NCc1cccnc1` gave Vaccinia pol inh inactive.
`CCc1nnc(SCc2ccccc2)c2cc3occc3n12` gave Vaccinia pol inh inactive.
CC(C)N1C(=O)C(=Nc2ccc(C#N)cc2)c2ccccc21 was read as Vaccinia pol inh inactive.
